Measurements published in PubChem BioAssay.

Tests used:
[1] = test system: Human papillomavirus type 1a protein E7 (residues 44-93); assay: HPV1a E7 fragment binders on microarrays, primary screen, biochemical, small-molecule microarray, residues 44-93, 635 nm fluorescence (AID 1108); details: small-molecule microarray binding, fluorescence 635 nm; higher = more signal;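 further: E7 fragment applied at 1 µg/mL in TBST for 1 h at 4 C; score combines spot fluorescence with its signal to noise ratio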
[2] = modulators of HCV replicon luciferase signal, primary screen, HCV replication inhibitor project, Huh7 cells, luciferase reporter (AID 1109); details: 48 h, higher = more signal;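 further: huh7 hepatoma cells harbouring a luciferase neomycin HCV replicon reporter; luciferase luminescence as measure of HCV replicon replication; test concentration not given here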
[3] = molecular target: Left-right determination factor 2 (Homo sapiens) (UniProt O00292); assay: LEFTY2 binders on small-molecule microarrays, primary screen, biochemical, small-molecule microarray, 635 nm fluorescence scan (AID 1110); details: LEFTY2 binding, higher = more signal
Chain of Left-right determination factor 2 (Homo sapiens) (O00292 whole entry, looked up): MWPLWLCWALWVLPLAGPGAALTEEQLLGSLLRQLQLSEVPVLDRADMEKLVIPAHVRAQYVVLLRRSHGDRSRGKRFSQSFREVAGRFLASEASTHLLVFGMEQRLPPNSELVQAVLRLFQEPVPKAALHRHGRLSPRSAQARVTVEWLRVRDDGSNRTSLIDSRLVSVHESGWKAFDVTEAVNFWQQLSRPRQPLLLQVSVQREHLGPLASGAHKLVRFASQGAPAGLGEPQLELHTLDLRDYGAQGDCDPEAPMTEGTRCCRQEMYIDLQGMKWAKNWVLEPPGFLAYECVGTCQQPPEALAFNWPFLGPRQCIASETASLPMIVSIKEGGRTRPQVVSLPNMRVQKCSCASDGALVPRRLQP

[4] = molecular target: Calmodulin-1 (Homo sapiens) (UniProt P0DP23); assay: CALM1 binders on microarrays, EGTA buffer, profiling panel, biochemical, small-molecule microarray, Cy5-labelled CALM1 (AID 1111); details: Cy5-CALM1 binding fluorescence, higher = more signal;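 further: labelled calmodulin applied in Tris saline Tween buffer holding calcium plus EGTA and DTT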
[5] = molecular target: Calmodulin-1 (Homo sapiens) (UniProt P0DP23); assay: calcium-bound CALM1 binders on microarrays, profiling panel, artefact control for SMM control-protein annotation, biochemical, small-molecule microarray, Cy5-labelled CALM1, plus calcium (AID 1112); details: Cy5-CALM1 binding fluorescence, higher = more signal;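 further: score merges spot fluorescence with signal to noise from triplicate slides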
[6] = small-molecule microarray binders of probe aWnt5a, primary screen, biochemical, biotinylated probe, 635/667 nm fluorescence (AID 1113); details: higher = more signal;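 further: score merges 667 nm fluorescence intensity with signal-to-noise per printed feature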
[7] = small-molecule microarray binders of probe aShh, primary screen, biochemical, biotinylated probe, 635/667 nm fluorescence (AID 1114); details: higher = more signal;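 further: probe is biotin-labelled aShh protein from a stem cell growth factor screen; measures binding of labelled protein to compounds printed on the slide; score merges feature fluorescence at 667 nm with signal-to-noise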
[8] = small-molecule microarray binders of probe aNog, primary screen, biochemical, biotinylated probe, 635/667 nm fluorescence (AID 1115); details: higher = more signal;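 further: probe is biotinylated aNog protein used at 0.15 µg/mL for 1 h at 4 C; z-score combines 667 nm fluorescence of each spot with its signal to noise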
[9] = molecular target: Torsin-1A-interacting protein 1 (Homo sapiens) (UniProt Q5JTV8); assay: LAP1 binders from COS7 cell lysate, primary screen, small-molecule microarray, 635/667 nm fluorescence (AID 1116); details: COS7-hLAP1 lysate binding, 635 nm fluorescence, higher = more signal
Chain of Torsin-1A-interacting protein 1 (Homo sapiens) (Q5JTV8 whole entry, looked up): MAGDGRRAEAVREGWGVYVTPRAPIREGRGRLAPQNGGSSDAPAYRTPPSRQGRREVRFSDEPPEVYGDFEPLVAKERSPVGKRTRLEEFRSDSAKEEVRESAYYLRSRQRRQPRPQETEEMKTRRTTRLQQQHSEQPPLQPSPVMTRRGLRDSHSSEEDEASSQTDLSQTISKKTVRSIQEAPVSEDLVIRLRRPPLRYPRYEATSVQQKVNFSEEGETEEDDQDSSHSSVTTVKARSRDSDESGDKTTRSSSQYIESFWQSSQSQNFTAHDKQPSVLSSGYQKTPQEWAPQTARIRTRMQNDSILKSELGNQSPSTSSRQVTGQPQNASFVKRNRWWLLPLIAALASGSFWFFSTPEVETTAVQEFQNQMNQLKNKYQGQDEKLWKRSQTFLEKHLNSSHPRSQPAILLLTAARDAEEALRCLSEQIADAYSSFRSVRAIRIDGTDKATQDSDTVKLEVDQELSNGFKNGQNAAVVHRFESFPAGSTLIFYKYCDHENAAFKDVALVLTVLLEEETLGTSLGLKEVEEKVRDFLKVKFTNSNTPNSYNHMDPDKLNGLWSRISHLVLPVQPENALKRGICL

[10] = molecular target: Alpha-bungarotoxin (Bungarus multicinctus) (UniProt P60615); assay: alpha-bungarotoxin binders on microarray, profiling panel, artefact control for SMM control protein annotation, biochemical, small-molecule microarray, Alexa647 label, 635/667 nm fluorescence (AID 1117); details: alpha-BTX-A647 binding fluorescence, higher = more signal
Chain of Alpha-bungarotoxin (Bungarus multicinctus) (P60615 whole entry, looked up): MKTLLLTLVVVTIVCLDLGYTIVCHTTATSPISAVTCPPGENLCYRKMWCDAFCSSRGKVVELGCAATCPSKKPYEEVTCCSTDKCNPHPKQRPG

Row | SMILES | composite z-score [1] | z-score [2] | composite z-score [3] | composite z-score [4] | composite z-score [5] | composite z-score [6] | composite z-score [7] | composite z-score [8] | composite z-score [9] | composite z-score [10]
1 | COC(=O)C(CC#Cc1ccc2c(c1)[C@]1(C(=O)N2)[C@H](c2ccc(OCCO)cc2)N2[C@H](c3ccccc3)[C@H](c3ccccc3)OC(=O)[C@H]2[C@@H]1C(=O)NC[C@H](O)c1ccccc1)C(=O)OC | 1.17 | -1.39 | -0.0571 | 0.794 | 0.524 | -0.0346 | 0.356 | 0.333 | -0.585 | 2.1
2 | C=C[C@@H](COC(C)=O)N(Cc1ccc([N+](=O)[O-])cc1)S(=O)(=O)c1ccc(Br)cc1 | -0.541 | -0.365 | 0.59 | 0.989 | 0.729 | -0.0597 | -0.0709 | 0.392 | 0.546 | 1.78
3 | COc1ccc([Si](C)(C)[C@H]2[C@H](CCn3cc([C@H](O)c4ccccc4)nn3)O[C@@]3(C(=O)N(Cc4cccc(N5CCC5=O)c4)c4ccccc43)[C@@H]2C)cc1 | -0.268 | -1.73 | 0.183 | 0.318 | 0.193 | -0.114 | 0.0278 | -0.118 | 0.412 | 0.167
4 | CS(=O)(=O)CCOC(=O)C1=CC(CCCO)=CC(c2cccs2)N(Cc2cc3c(cc2Br)OCO3)C=C1C(=O)OCCS(C)(=O)=O (stereo not given) | 1.27 | -1.22 | 0.858 | 1.29 | 0.671 | 0.0968 | 0.0639 | -0.261 | 0.955 | 1.8
5 | O=C1O[C@@H](c2ccccc2)[C@@H](c2ccccc2)N2[C@@H](c3ccc(OCCO)cc3)[C@]3(C(=O)Nc4ccc(C#CC5=CCCCC5)cc43)[C@@H](C(=O)O)[C@H]12 | 0.594 | -1.63 | 0.374 | 2.23 | 1.15 | -0.102 | -0.107 | 0.167 | 1.57 | 2.89
6 | CN(C)CCCCNC(=O)[C@H]1C[C@H]2C(=O)N[C@@H](Cc3ccccc3)C(=O)N2[C@H]1c1ccc(O)cc1 | 1.38 | 0.506 | 1.17 | 0.561 | 0.746 | -0.0866 | -0.0243 | 0.355 | 0.945 | 1.55
7 | COCCOC(=O)N1C(=O)[C@@]2(c3ccccc31)[C@H](c1ccc(O)cc1)N1[C@H](c3ccccc3)[C@H](c3ccccc3)OC(=O)[C@H]1[C@@H]2C(=O)N1CCc2cc(OC)c(OC)cc2C1 | 0.607 | -1.47 | 1.01 | 0.889 | 0.579 | -0.0819 | -0.214 | -0.533 | 0.811 | 0.789
8 | CCOC(=O)[C@H]1C/C=C/C[C@H](C(=O)OCC)C(=O)O[C@H]2[C@@H](OC)O[C@H](CO)[C@@H](OC(=O)Nc3ccc4c(c3)OCO4)[C@@H]2OC1=O | 0.433 | -3.52 | -0.261 | 0.346 | 0.152 | 0.0608 | 0.28 | 0.122 | 0.591 | 0.167
9 | COc1ccc(C#Cc2ccc3c(c2)[C@]2(C(=O)N3)[C@H](c3ccc(O)cc3)N3[C@H](c4ccccc4)[C@H](c4ccccc4)OC(=O)[C@H]3[C@@H]2C(=O)NC[C@H](O)c2ccccc2)cc1 | 1.33 | -1.63 | 0.0197 | 0.199 | 0.689 | 0.164 | -0.138 | 0.305 | 0.818 | 1.26
10 | C=CCC(OC(C)=O)[C@@H]1[C@@H](N(Cc2cc3ccccc3o2)C(=O)c2ccc(C)cc2)c2cc(OCCCO)ccc2N1C(=O)c1ccc2ccccc2c1 (stereo not given in full) | 0.0468 | -0.274 | 0.161 | -0.0375 | 0.37 | -0.0644 | 0.313 | -0.314 | 0.189 | -0.298
11 | O=C1C2C=CC(C(O)c3cccs3)N(Nc3ccccc3F)C2C(=O)N1c1ccccc1 (stereo not given) | 0.749 | 0.124 | -0.0883 | 0.0073 | -0.65 | 0.0633 | 0.0723 | -0.126 | 0.543 | 0.825
12 | O=c1oc(-c2ccccc2)nc2cc(Br)ccc12 | 0.55 | -1.04 | 0.69 | -0.0114 | -0.427 | -0.117 | -0.221 | -0.221 | 0.503 | 0.318
13 | CCCCC=C[C@@H](NC(=O)c1ccco1)c1ccccc1 | -0.244 | -0.502 | 0.0518 | 1.31 | 0.137 | 0.0151 | 0.356 | 0.531 | -0.153 | 1.18
14 | COC(=O)[C@@]1(Cc2ccc(OC)cc2)[C@H]2c3cc(C(=O)N(C)C)n(Cc4c(OC)[nH]cc(C)c4=O)c3C[C@H]2CN1C(=O)c1ccccc1 | -0.117 | -1.1 | 0.464 | 0.352 | -0.117 | -0.16 | -0.352 | -0.248 | 0.808 | -0.0941
15 | [N-]=[N+]=NCc1ccccc1[C@@H]1OC(c2ccc(OCCCO)cc2)=N[C@]1(Cc1ccccc1N=[N+]=[N-])C(=O)NCc1ccccc1 | 1.33 | -1.64 | 0.374 | 1.34 | 0.12 | -0.138 | -0.221 | -0.447 | 1.4 | 0.158
16 | CN1C=C(C(=O)OCCS(C)(=O)=O)C(C(=O)OCCS(C)(=O)=O)=CC(CCCO)=CC1C1CC1 (stereo not given) | 0.117 | -0.552 | -0.0097 | 0.0991 | -0.0416 | -0.126 | 0.0434 | 0.257 | -0.116 | 0.198
